Rows were chosen to be rich in hits. Some 2.1% of all compounds tested hit in one or more screens of this group.
Abeta yeast res: qHTS for compounds that reverse cellular toxicity of Amyloid beta (A-beta) peptide in yeast: Primary Screen; yeast expressing A-beta42, growth rescue, OD600, 48 h; response scale: 0% DMSO, 100% iron-clioquinol control; Potency, µM (top dose mostly 46.1 µM), most hits filed as activators; actives 0.063% (n = 410,000); note: nearly all actives have a fitted effect of over 55% in size
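Yeast growth medium received pinned compounds, then yeast cells expressing toxic A-beta were added; plates incubated at 30 C for 48 hr. Growth read as absorbance at 600 nm, normalized to DMSO and equimolar FeCl3 plus clioquinol controls.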
aSyn rescue: qHTS of alpha-syn Inhibitors | Yeast expressing alpha-synuclein, growth rescue, BacTiter-Glo, 24 h | Potency, µM (titrated, usually from 46.1 µM), inactives show at the highest dose growth rescue (activation), actives largely listed as activators | actives 0.14% (n = 370,000) | AID 652106, 2013; note: % of control where 0% means no effect; nearly all actives have a fitted effect of over 65% in size
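Galactose-induced alpha-syn yeast (OD600=0.02, raffinose-pregrown) + pinned cpd, 24 hr, 30 deg C; growth by BacTiter-Glo luminescence. Growth restoration scores as activation.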
FUS yeast rescue: qHTS for Suppressors of FUS Proteinopathy: Primary screen using FUS-linked yeast assay | Potency, µM (titrated, usually from 76.6 µM), usual class: activators | actives 0.24% (n = 390,000) | S. cerevisiae FUS-expressing, growth rescue, OD600, 24 h;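 note: plate controls were DMSO vehicle for no effect and reference control for full effect; nearly all actives have a fitted effect of over 55% in size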
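Restored growth of FUS-toxic S. cerevisiae, read as 600 nm absorbance after 24 h at 30C in galactose medium (starting OD 0.005). Controls CP55940 and DMSO.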
TDP43 rescue: qHTS of TDP-43 Inhibitors | actives 1.8% (n = 410,000) | TDP-43 expressing yeast growth rescue, BacTiter-Glo, 24 h | Potency, µM (series often up to 46.1 µM), for the others: at the top dose growth rescue (activation), most hits filed as activators; note: % of control where 0% means no effect; nearly all actives have a fitted effect of over 50% in size
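Readout is BacTiter-Glo luminescence of cell growth, so inhibitors register as activators. TDP-43-expressing yeast at OD600=0.02 in galactose medium, after raffinose pregrowth to mid-log, were incubated with compound for 24 hr at 30 deg C.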
* marks the source's active call; other numbers are inactive results; i = inactive; ? = inconclusive; . = no result shown; ! = not active in a repeat; [ ] = remark or other dose. Calls come from the whole dose curve; as a rule, active = well fitted curve in the direction sought with a large enough effect; inconclusive = small, poorly fitted or top-dose-only effect, or another doubt; inactive = no such curve, though single readings can be large; an effect the other way counts as inactive or inconclusive. Potency is the fitted concentration of half-maximal effect.

SMILES	Abeta yeast res	aSyn rescue	FUS yeast rescue	TDP43 rescue
CCOC(=O)c1c(C)nc(C(Cl)(Cl)Cl)nc1N	i	0.3%	i	11.2µM*
COc1ccc(C2CC(c3ccc(Cl)cc3)=NN2C(C)=O)cc1 (stereo not given)	i	?	i	12.6µM*
CCCN1CNc2c(c(=O)[nH]c(=S)n2CCC(C)C)C1	.	-3.4%	.	.
c1ccc2nc3c(nc2c1)[nH]c1ccccc13	i	6.9%	i	7.08µM*
N#C/C(=C\c1cccnc1)c1ccc([N+](=O)[O-])cc1	i	2.6%	i	11.2µM*
CC(NC(=O)c1ccco1)c1cccc2ccccc12 (stereo not given)	i	-0.5%	i	20µM*
CCC(C(=O)Nc1nc(C)c(C)s1)c1ccccc1 (stereo not given)	?	-1.7%	i	17.8µM*
COc1cccc(C(=O)N/N=C/C(Br)=C/c2ccccc2)c1	i	12.0%	i	20µM*
CN1CCN(C(=O)c2cc3c(=O)n4ccccc4nc3s2)CC1	i	1.2%	i	-10.6%
Cc1ccc(C(=O)NC(=S)NNC(=O)CC#N)cc1	i	-2.4%	i	1.1%
Cc1ccc(Cl)cc1-n1ncc2c(NCc3ccc(F)cc3)ncnc21	i	.	i	20µM*
CCOc1ccc(N(CC(=O)Nc2c(C)n(C)n(-c3ccccc3)c2=O)S(=O)(=O)c2ccc(C)c(C)c2)cc1	.	.	i	.
COc1ccc(N2CCN(C(c3ccc(C)cc3)c3nnnn3C(C)(C)C)CC2)cc1 (stereo not given)	.	4.3%	.	.
C#CCOCCOCCOCCNc1nc(N2CCN(C(=O)CCCCCCCCCCNC(=O)[C@H](CO)n3cc(CCCSC)nn3)CC2)nc(N2CCN(C(=O)CCCCCCCCCCNC(=O)[C@H](CCCCN)n3cc(CCO)nn3)CC2)n1	i	-23.3%	12.6µM*	?
CCn1c2ccccc2c2cc(Nc3cc(C)nc4ncnn34)ccc21	i	9.2%	i	15.8µM*
COc1ccc2c(c1)OC[C@H]1[C@H]2N2C(=O)c3cc(F)ccc3NC(=O)[C@@]2(C)[C@H]1c1ccccc1	i	7.7%	i	20µM*
Clc1ccc2nnnc(-c3ccccc3)c2c1	i	14.1%	i	3.16µM*
C[C@H](O)[C@@H]1CN2CCc3ccc(N4CCOCC4)cc3[C@@H]2C[C@@H]1N(C)C(=O)c1ccccc1F	.	.	i	.
CCN(CC)c1ccc(/C=C/c2ccc3ccccc3n2)cc1	.	-66.8%	.	.
COCCCNc1ncnc2c1cnn2-c1ccc(C)cc1C	i	-6.8%	i	?
O=C1c2ccccc2C(=O)c2c1cccc2N1CCCC1	i	-22.7%	.	14.1µM*
Cc1ccccc1-c1cc2nc(NCc3ccncc3)n(C)c(=O)c2s1	i	7.0%	i	0.0%
O=C(NCCc1ccc2c(c1)OCO2)c1cc(-c2ccccc2)c(N2CCOCC2)s1	.	.	i	.
C/C(N)=C(/C#N)C(=O)CSc1nc2ccccc2c(=O)n1Cc1ccc(F)cc1	12.6µM*	12.7%	i	10µM*
Cc1onc(-c2c(Cl)cccc2Cl)c1/C(N)=N/OC(=O)C(C)(C)C	i	-14.5%	i	17.6%
SMILES	Abeta yeast res	aSyn rescue	FUS yeast rescue	TDP43 rescue
S=C(NCc1ccccc1)NCc1ccc(CNC(=S)NCc2ccccc2)cc1	i	-2.7%	i	7.6%
COc1ccc(Cl)cc1NC(=S)NCCSc1ccc(C)cc1	i	-6.2%	.	22.4µM*
COc1cccc(OC)c1C(=O)Nc1cccc(-c2cn3ccsc3n2)c1	i	.	i	8.9%
O=C(OCc1csc(Nc2ccccc2)n1)c1ccc(Cl)cc1	?	-17.2%	i	10µM*
COc1ccc(CCC(=O)NCc2ccc3c(c2)CCN3C(=O)c2cccc(C)c2)cc1	i	.	?	25.1µM*
O=C(CCc1nc2cccnc2n1Cc1cccs1)Nc1cccc(C(F)(F)F)c1	?	.	i	25.1µM*
CC(=O)Nc1ccc(Nc2nc3ccccc3nc2NS(=O)(=O)c2ccccc2)cc1	i	-12.5%	?	20µM*
CCc1ccc(Cn2c(CNS(=O)(=O)c3ccc(Cl)s3)nc3cccnc32)cc1	i	.	i	16.7%
Cc1ccc(Nc2nc(COC(=O)C3CC3)cs2)cc1	i	-24.3%	i	12.6µM*
CCCCCn1c(CN2CCN(c3cccc(Cl)c3)CC2)nc2c1c(=O)n(C)c(=O)n2C	i	-3.1%	?	?
CCOc1ccc2nc(N(Cc3cccnc3)C(=O)C3CCCCC3)sc2c1	i	.	i	?
CC(=O)C1=C(C)NC(SCC(=O)c2cc(Cl)ccc2Cl)=C(C#N)C1c1ccco1 (stereo not given)	i	-7.6%	25.1µM*	-28.6%
O=C(NC1CCCCN(Cc2ccc(OC(F)(F)F)cc2)C1=O)c1cccc(F)c1 (stereo not given)	.	.	i	.
COc1ccccc1NCC(O)COc1ccc(C(C)(C)C)cc1 (stereo not given)	i	?	?	-26.7%
c1nc(SSc2ncc3n[nH]nc3n2)nc2n[nH]nc12	.	4.3%	.	.
Cc1ccc(N(C)C(=O)c2ccc3c(Cl)c4c(nc3c2)CCC4)cc1C	i	?	?	25.1µM*
CCCCOc1ccc(CC(=O)NOC)cc1	.	0.9%	.	.
Cc1sc2nc(CSc3ccccc3)nc(N3CCOCC3)c2c1C	i	0.4%	i	11.2µM*
O=C(/C=C/c1ccccc1)Nc1sc2c(c1C(=O)O)CCC2	i	0.5%	i	-25.0%
CC1CCc2nn(CC(=O)NCCC3=CCCCC3)cc2C1 (stereo not given)	?	-1.7%	i	17.8µM*
O=c1[nH]c(C2CCCN(S(=O)(=O)c3ccccc3Cl)C2)nc2c1nnn2Cc1ccc2c(c1)OCCO2 (stereo not given)	.	0.0%	14.1µM*	1.6%
O=C(NCC(c1cccnc1)N1CCN(Cc2ccccc2)CC1)C(=O)Nc1cccc(F)c1 (stereo not given)	i	.	i	2.3%
C[C@]1(C(=O)NCCCNc2ncc(C(F)(F)F)cc2Cl)C=C[C@@H](Cc2ccccc2)N1C(=O)c1ccccc1	i	?	25.1µM*	?
COC(=O)[C@]12C[C@H](CC(=O)NCCc3ccccc3OC)C(=O)N(Cc3cccc4ccccc34)C1=C[C@H](C(C)(C)C)O[C@@H]2C	.	.	14.1µM*	.
COC(=O)C1CCN(C(=O)c2cc(-c3ccc(Cl)s3)nc3ccccc23)CC1	i	?	?	35.5µM*
CCOC(=O)C1=C(C)NC2=C(C(=O)C(C(=O)OCC)C(c3ccco3)C2)C1c1ccccc1C (stereo not given)	.	7.1%	.	.
CC(=O)Nc1ccc(NC(=S)NC(=O)/C=C/c2ccco2)cc1	i	-3.9%	?	-22.5%[1.82 µM]
CCN(CC)CCCNC(=O)CC1Oc2ccccc2NC1=O (stereo not given)	.	.	i	.

High-throughput results from PubChem BioAssay.
